Hits are enriched below; roughly 4.5% of the tested compounds scored in any of these assays.
hgDAF-12 ag = H. glycines DAF-12 receptor agonists, primary screen, cell-based, luminescence, HEK293, GAL4 fusion, UAS-luciferase. Nuclear hormone receptor DAF-12 (Heterodera glycines), GAL4 fusion. HEK293 GAL4-hgDAF12 UAS-luciferase reporter, agonist luminescence; normalized to butyrate control. activation, % at 6.8 µM. 370,000 compounds, 1.8% hits. AID 687014, 2013;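 active = activation above a cutoff set at the mean of all screened compounds plus 3 SD, cut at about 10% in these data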;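 also: 0% = DMSO wells and 100% = sodium butyrate wells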
DAX1 inh-1 = DAX1 (NR0B1) inhibitors on StAR promoter, primary screen, cell-based, luminescence, SF-1 (NR5A1), full-length DAX-1. HEK293T StAR-luciferase reporter, SF-1/DAX-1 repression relief. inhibition, % at 6.8 µM. 370,000 compounds, 1.1% hits;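 active = inhibition above the mean over all tested compounds plus 3 SD, cut at about 3.6% in these data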;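 also: 0% = DAX-1 cells with DMSO and 100% = cells lacking DAX-1 with DMSO; higher inhibition means more luminescence from relief of DAX-1 repression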
DAX1 inh-2 = DAX1 (NR0B1) inhibitors, primary screen, cell-based, HEK293, Gal4-DAX1, luciferase luminescence; Nuclear receptor subfamily 0 group B member 1 (Homo sapiens), P51843; HEK293 Gal4-DAX1 luciferase reporter; inhibition, % at 6.75 µM; 340,000 compounds, 0.99% hits; AID 504766, 2011;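 active = inhibition above the mean over all tested compounds plus 3 SD, cut at about 4.2% in these data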;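 also: 0% = DAX1-transfected cells with DMSO and 100% = empty-vector control cells with DMSO; inhibition shows as a rise in luminescence from relieved DAX1 repression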
Target sequence (P51843 207-470 limits assumed): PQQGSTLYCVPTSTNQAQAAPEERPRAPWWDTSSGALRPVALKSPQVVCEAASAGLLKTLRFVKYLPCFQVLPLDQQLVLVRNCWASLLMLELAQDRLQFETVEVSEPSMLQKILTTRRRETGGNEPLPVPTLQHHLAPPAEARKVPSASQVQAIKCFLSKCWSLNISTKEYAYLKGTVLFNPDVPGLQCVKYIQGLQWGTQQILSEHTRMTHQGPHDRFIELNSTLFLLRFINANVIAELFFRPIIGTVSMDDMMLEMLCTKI
hcDAF12 agonist = H. contortus DAF-12 nuclear receptor activators, primary screen, cell-based, luminescence, HEK293, lit1-tk-luc reporter | HEK293 hcDAF-12 lit1-tk-luc reporter; 0% DMSO, 100% Δ7-dafachronic acid | activation, % at 6.8 µM | 370,000 compounds, 1.4% hits;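 active = activation above the mean of all tested compounds plus 3 SD, cut at about 5.5% in these data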;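 also: 100% = response to 3 µM Δ7-dafachronic acid high control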
ssDAF-12 act = S. stercoralis DAF-12 nuclear receptor activators, primary screen, cell-based, luminescence, HEK293, GRIP1 co-expression, lit1-tk-luc; Nuclear hormone receptor DAF-12 (Strongyloides stercoralis); HEK293 ssDAF-12/GRIP1 lit1-tk-luc reporter; % of 3 µM dafachronic acid response; activation, % at 6.8 µM; 370,000 compounds, 1% hits; AID 652126, 2013;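 active = activation above the mean over all tested compounds plus 3 SD, cut at about 0.9% in these data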;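 also: 0% = DMSO-only wells and 100% = 3 µM delta7-dafachronic acid wells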
GAA850 FXN act = FXN promoter activators, primary screen, cell-based, luciferase luminescence, HEK293 lucGAA850; 360,000 compounds, 0.56% hits; AID 540364, 2011; HEK293 lucGAA850 FXN promoter luciferase reporter, 24 h; percent of 10 µM SAHA response; activation, % at 6 µM;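 active = activation above the average of all compounds screened plus 3 SD, cutoff fixed separately per campaign, cut at about 7.5% in these data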;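 also: 0% = DMSO wells and 100% = 10 µM SAHA wells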
* = called active by the depositor; x = no result given.

SMILES | hgDAF-12 ag | DAX1 inh-1 | DAX1 inh-2 | hcDAF12 agonist | ssDAF-12 act | GAA850 FXN act
Cc1cccc(C(=O)O/N=C(\N)c2ccc(Br)cc2)c1 | 8 | 1 | 1 | 6.1* | -1 | 0
Cc1ccnc(NC(=S)N2CCC(Nc3cccc(C(F)(F)F)c3)CC2)c1 | 3 | x | x | -2 | -1 | x
Cc1ccc2nc(=O)c(NNc3ccccc3)cnc2c1 | 6 | 1 | 0 | 0 | 1.0* | 4
Cc1ccc(-c2csc(N)n2)cc1 | 9 | 2 | 2 | 5 | -1 | 5
O=Cc1ccc(OC(=O)/C=C/c2ccccc2)cc1 | -1 | 0 | -1 | 0 | -1 | 1
COc1ccc2nc(NC(=O)CSc3nc(C)cc(C)n3)sc2c1 | -2 | -2 | -1 | -2 | -1 | -2
O=S(=O)(NCC1CN(S(=O)(=O)c2c(F)cccc2F)C1)c1ccc2c(c1)OCCO2 | -7 | -2 | -4 | -3 | -2 | -2
O=c1[nH][nH]cc1C=Nc1cc(Cl)ccc1O | -2 | 0 | -1 | 3 | -1 | 4
COC(=O)[C@]12C[C@H](CC(=O)N3CCOCC3)C(=O)N(CCC3=CCCCC3)C1=C[C@H](C(C)C)O[C@@H]2C1CC1 | -1 | -1 | x | -2 | -1 | x
CC1CCC2(CC1)CCC2NCc1ccc(Cl)cc1 (stereo unspecified) | -2 | x | x | 1 | -2 | x
O=C(COC(=O)C1=COCCO1)Nc1cccc(Oc2ccccc2)c1 | -1 | 0 | 1 | 0 | -1 | 1
O=C(Nc1nc2ccccc2s1)c1ccc2sc([C@H]3C[C@H](O)[C@@H](CO)O3)nc2c1 | 11* | 0 | x | 0 | -1 | 3
O=C(OCCCN1CCC2(CCC(c3ccccc3)CC2)C1=O)c1ccccc1 (stereo unspecified) | 4 | 0 | x | -1 | -1 | x
COc1ccccc1NC(=S)NNC(=O)c1nn(C)c(C)c1Br | 12* | 1 | 2 | 3 | 0 | 2
CCn1cc([N+](=O)[O-])c(C(=O)NCc2ccc3c(c2)OCO3)n1 | 0 | 0 | 4.9* | 1 | -1 | -1
Cc1cc(=O)[nH]c(SCc2cccc3cccnc23)n1 | 0 | -1 | 5.2* | -1 | -2 | 1
CN(C)c1ccc(Cc2ccc(N(C)C)cc2)cc1 | 0 | -3 | 0 | 0 | -2 | -1
COC(=O)C1=C(C)N(Cc2ccccc2C(F)(F)F)C(=NCc2ccccc2)NC1c1cccc(C(F)(F)F)c1 (stereo unspecified) | 7 | 0 | x | 0 | 0 | x
O=c1c2ccccc2oc2ccc(NCCCn3ccnc3)cc12 | 11* | 4.0* | 1 | 5 | 1.8* | 4
Cc1cc2ccccc2n1CCNC(=O)c1ccccc1 | 1 | 1 | -1 | 4 | 0 | 3
CCC1CCCCN1c1ccc([N+](=O)[O-])cc1/C=N/NC(=O)Cn1c2ccccc2c(=O)c2ccccc21 (stereo unspecified) | 0 | -1 | 6.0* | -2 | -1 | -1
CC(C)(C)NC(=O)NC(=O)COc1ccccc1C#N | 9 | 3 | 5.1* | 2 | 0 | -2
O=S(=O)(Nc1nc2ccccc2nc1N1CCc2ccccc2C1)c1ccc(Br)cc1 | 16* | 5.8* | -1 | 22* | 2.4* | -1
CC(/C=N/NC(=O)c1cccc(F)c1)=C\c1ccccc1 | 12* | 3 | 1 | 4 | 0 | -2
O=C(NCCc1ccccc1)c1cnc2ccccc2n1 | 13* | 1 | 1 | 5 | 0 | 5
C#CCNC(=O)C[C@H]1C(=O)N(CCCOC)C2=CCCCC[C@]21C(=O)OC | -3 | 0 | x | 1 | -1 | x
